# Hits are enriched below; roughly 1.2% of the tested compounds scored in any of these assays.
# Sa ugtP lethal: compounds lethal to S. aureus RN4220 ugtP deletion mutant; growth inhibition, % (concentration not given with the values); 330,000 tested, 0.54% active; OD600 growth, 16 h; in the data active means growth inhibition above about 68%;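 further: plate controls were untreated wells for no effect and antibiotic for full effect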
# TcdB GH inh: blocks C. difficile toxin B glycohydrolase activity; 350,000 tested, 0.24% active; inhibition, % at 9.99 µM; TcdB glycohydrolase enzymatic assay, plate reader; P18177; in the data active means inhibition above about 10%
# Target sequence (P18177 whole entry, looked up): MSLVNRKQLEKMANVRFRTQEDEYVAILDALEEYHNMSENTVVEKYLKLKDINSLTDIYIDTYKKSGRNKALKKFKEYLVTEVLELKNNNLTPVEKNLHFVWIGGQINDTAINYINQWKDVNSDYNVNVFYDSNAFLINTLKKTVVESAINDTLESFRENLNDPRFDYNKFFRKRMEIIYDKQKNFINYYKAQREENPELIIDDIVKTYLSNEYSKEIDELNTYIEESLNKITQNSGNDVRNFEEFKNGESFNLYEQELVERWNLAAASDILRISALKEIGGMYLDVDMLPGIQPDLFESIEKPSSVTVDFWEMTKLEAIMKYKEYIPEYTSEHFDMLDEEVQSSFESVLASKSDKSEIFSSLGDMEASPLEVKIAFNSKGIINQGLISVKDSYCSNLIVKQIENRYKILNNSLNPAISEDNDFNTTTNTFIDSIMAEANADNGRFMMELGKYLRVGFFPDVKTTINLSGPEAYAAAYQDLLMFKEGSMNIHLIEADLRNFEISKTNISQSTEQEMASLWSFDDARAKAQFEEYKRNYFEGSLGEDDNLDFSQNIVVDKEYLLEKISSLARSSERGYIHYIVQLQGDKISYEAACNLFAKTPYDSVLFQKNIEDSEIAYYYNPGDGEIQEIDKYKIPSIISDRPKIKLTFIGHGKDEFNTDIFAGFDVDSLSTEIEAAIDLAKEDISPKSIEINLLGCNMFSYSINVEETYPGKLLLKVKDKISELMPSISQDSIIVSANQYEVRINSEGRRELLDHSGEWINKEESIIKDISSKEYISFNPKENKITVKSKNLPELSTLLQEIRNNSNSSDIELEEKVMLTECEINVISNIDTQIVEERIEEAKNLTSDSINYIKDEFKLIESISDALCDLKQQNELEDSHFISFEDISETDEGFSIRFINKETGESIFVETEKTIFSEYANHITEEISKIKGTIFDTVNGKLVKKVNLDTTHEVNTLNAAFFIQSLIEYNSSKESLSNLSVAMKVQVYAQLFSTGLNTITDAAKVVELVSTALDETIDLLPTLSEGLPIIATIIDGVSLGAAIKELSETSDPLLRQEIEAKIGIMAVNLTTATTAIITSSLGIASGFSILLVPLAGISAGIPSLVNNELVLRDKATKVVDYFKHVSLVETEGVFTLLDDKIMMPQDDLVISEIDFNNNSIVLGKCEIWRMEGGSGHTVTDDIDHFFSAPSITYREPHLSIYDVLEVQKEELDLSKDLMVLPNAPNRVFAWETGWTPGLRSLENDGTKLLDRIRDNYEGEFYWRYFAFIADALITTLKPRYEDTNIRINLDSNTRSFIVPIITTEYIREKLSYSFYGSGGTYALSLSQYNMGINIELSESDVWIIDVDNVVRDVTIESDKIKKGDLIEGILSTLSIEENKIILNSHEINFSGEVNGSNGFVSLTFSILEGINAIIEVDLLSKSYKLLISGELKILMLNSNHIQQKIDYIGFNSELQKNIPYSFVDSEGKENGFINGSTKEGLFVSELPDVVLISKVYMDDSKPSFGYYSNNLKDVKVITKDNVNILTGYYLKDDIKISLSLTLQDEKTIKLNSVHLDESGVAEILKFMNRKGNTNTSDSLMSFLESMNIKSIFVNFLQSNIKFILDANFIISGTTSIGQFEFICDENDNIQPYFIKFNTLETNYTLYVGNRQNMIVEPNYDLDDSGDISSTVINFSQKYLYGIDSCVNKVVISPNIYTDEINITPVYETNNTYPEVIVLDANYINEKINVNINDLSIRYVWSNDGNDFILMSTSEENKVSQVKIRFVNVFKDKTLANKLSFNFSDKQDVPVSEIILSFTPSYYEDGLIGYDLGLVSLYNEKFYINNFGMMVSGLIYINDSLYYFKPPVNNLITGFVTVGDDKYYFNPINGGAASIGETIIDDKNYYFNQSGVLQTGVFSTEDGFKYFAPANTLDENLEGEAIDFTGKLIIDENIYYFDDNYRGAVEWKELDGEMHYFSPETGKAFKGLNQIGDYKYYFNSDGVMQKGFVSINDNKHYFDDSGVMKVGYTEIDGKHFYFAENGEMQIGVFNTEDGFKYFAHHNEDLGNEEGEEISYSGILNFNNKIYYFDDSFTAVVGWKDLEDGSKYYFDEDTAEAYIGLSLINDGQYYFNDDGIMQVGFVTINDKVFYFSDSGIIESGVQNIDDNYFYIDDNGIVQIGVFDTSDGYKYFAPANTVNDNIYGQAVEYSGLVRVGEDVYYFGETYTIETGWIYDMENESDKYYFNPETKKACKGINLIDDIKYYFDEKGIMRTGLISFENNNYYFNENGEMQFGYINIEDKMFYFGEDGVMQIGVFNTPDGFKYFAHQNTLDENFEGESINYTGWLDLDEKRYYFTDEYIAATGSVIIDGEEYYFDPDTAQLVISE
# Sa RN4220 lethal: S. aureus RN4220 growth inhibition. OD600, 16 h. inhibition, % (test concentration not listed). 330,000 tested, 0.33% active; in the data active means inhibition above about 85%;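 further: plate controls were untreated cells for no effect and reference antibiotic for full effect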
# PrP UTR inh: inhibition of PrP 5' UTR reporter expression; cell-based PrP 5' UTR mRNA reporter, plate reader; inhibition, % (no concentration beside the values); 340,000 tested, 0.35% active; AID 488862; in the data active means inhibition above about 52%; further: 0 = median of the neutral control wells
# PfHsp40 yeast: restores yeast growth despite PfHsp40 toxicity; S. cerevisiae expressing PfHsp40, growth rescue, ATP luminescence; growth rescue, % at 12.5 µM; 340,000 tested, 0.68% active; in the data active means growth rescue above about 28%, passing the limit was not always enough; inconclusive means no clear call, values can overlap the other calls;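 further: yeast W303a lacking pdr1 and pdr3 grown in galactose medium; growth measured after three days at 30 °C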
# The depositor's hits bear a star; ? = inconclusive; nt = no result shown.
SMILES,Sa ugtP lethal,TcdB GH inh,Sa RN4220 lethal,PrP UTR inh,PfHsp40 yeast
CCN1/C(=C/c2cc[n+](C)cc2)C=Cc2cc(C)ccc21,100*,nt,54,1,0
O=C(NN=Cc1cc(Cl)ccc1O)c1ccccc1Br,17,nt,2,nt,nt
CC(Cc1ccccc1)=NNC(=O)CNC(=O)c1ccccc1F,1,nt,2,nt,nt
C[C@H]1CN([C@@H](C)CO)C(=O)c2cc(NC(=O)CCN3CCOCC3)ccc2O[C@@H]1CN(C)CC1CCCCC1,nt,-1,nt,nt,nt
C=C1C(=O)[C@@]23C(O)CC4C(C)(C)CCC(O)[C@@]4(C)C2CCC1C3O (stereo partly drawn),3,nt,15,nt,nt
O=C(Cn1nc(CNc2ccc(Cl)cc2)[n+]2c1CCCCC2)c1ccccc1,-11,-6,-5,-16,1
N=c1c2c(-c3ccccc3)c(-c3ccccc3)n(Cc3ccco3)c2ncn1CCCn1ccnc1,8,0,-5,-20,235*
COc1cccc(CN2CCN(C(=O)CC(C)C)CC2)c1,3,nt,8,-22,36*
N#Cc1c(NC(=O)CSc2nc(N)cc(=O)[nH]2)sc2c1CCCCCC2,12,0,7,-17,-1
CC(C)c1ccc(OCC(=O)Nc2cccc3c2CCCC3)cc1,96*,nt,15,-8,-1
CN1C(=O)C(=Cc2ccccc2OCCOc2ccc([N+](=O)[O-])cc2)C(=O)N(C)C1=O,-2,0,18,-24,23
Cc1cc(C)cc(C(=O)NC(=S)Nc2ccc3c(c2)OCCO3)c1,93*,0,6,-86,0
CCOC(=O)c1ccc(-c2ccc(C3Nc4ccccc4C(=O)N3O)o2)cc1 (stereo not drawn),-15,0,3,-54,364*
CCOC(=O)/C=c1/s/c(=C/c2ccc3cc(OC)ccc3c2)c(=O)n1CC(=O)NCC1CCCO1 (stereo not drawn),-3,12*,2,-15,-1
O=C(Nc1ccc(-c2nc3ccccc3[nH]2)cc1)c1ccc2c(c1)OCO2,-9,1,3,-114,0
Cc1ccc(S(=O)(=O)NC2CCCC2)cc1C,6,nt,-1,-40,0
CCCNC(=O)N(C)C[C@@H]1Oc2ncc(C3=CCCC3)cc2C(=O)N([C@@H](C)CO)C[C@@H]1C,nt,1,nt,nt,nt
O=C(O)C(=Cc1cccc([N+](=O)[O-])c1)c1ccccc1,nt,5,nt,nt,nt
COc1cccc(C2=NN(C(=O)c3cccs3)C(O)(C(F)(F)F)C2)c1 (stereo not drawn),74,1,91*,-22,2
Cn1cccc1C=NNC(=O)c1ccco1,2,nt,5,nt,nt
CCn1c(=O)c(-c2cc(=O)[nH][nH]2)c(O)c2ccccc21,2,-1,1,-17,97*
COc1cccc(-n2nc(C#N)c(Cl)cc2=O)c1,10,1,40,-14,52*
Cc1cccc(OCC(=O)Nc2cc(NC(=O)COc3cccc(C)c3C)cc(C(=O)O)c2)c1C,-5,2,1,-13,0
O=C1NN=C2CCCCCCC12 (stereo not drawn),nt,11*,nt,nt,nt
O=c1c2c3c(sc2ncn1N=Cc1ccc([N+](=O)[O-])o1)CCCC3,86,nt,40,nt,nt
SMILES,Sa ugtP lethal,TcdB GH inh,Sa RN4220 lethal,PrP UTR inh,PfHsp40 yeast
O=C(N/N=C/c1ccccc1O)c1cccc2ccccc12,nt,0,nt,16,32*
COc1ccc(CCNC(=O)c2c(-c3ccccc3)noc2C)cc1OC,6,-2,3,-25,4
O=[N+]([O-])c1ccc(S(=O)(=O)c2cccc(C(F)(F)F)c2)nc1,56,nt,18,-26,42*
FC(F)(F)c1cnc(N2CCN(C(=S)NCc3ccccc3)CC2)c(Cl)c1,46,0,-8,-24,77*
Fc1ccc(/C=C\c2nccc3c2[nH]c2ccccc23)cc1,71,12*,68,-11,0
NS(=O)(=O)c1ccc(NC(=S)NC(=O)C2CCCCC2)cc1,89*,1,5,-20,-1
C=CCOC(Cn1ccnc1)c1ccc(Cl)cc1Cl (stereo not drawn),7,1,2,-20,326*
COc1ccc(OCC(=O)NN=C(C)c2ccc(-n3ccnc3)cc2)cc1,5,nt,1,nt,nt

# Bioassay records (PubChem BioAssay)
